The source of these data is the supplement of paper PMC9588786.

± gives the standard deviation of the averaged measurements.
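Also: viability read as CCK-8 absorbance at 450 nm in cells co-exposed to the GPX4 inhibitor RSL3, relative to a 0.01% DMSO vehicle control.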

The assay deals with HT-1080. Description: relative cell viability with RSL3 co-treatment (fraction of control); higher = stronger protection from RSL3-induced ferroptosis (higher viability). To be noted: 10 µM.
`O=C(Nc1ccccc1C(=O)NC1CCCCNC1=O)c1cc2ccccc2s1` (stereo not drawn): the relative cell viability came out at 0.803 ± 0.011. With `C=CC(=O)Nc1cccc(Oc2nc(Nc3ccc(N4CCN(C)CC4)cc3OC)ncc2Cl)c1` the figure was 0.927 ± 0.04; with `CC(C)CCN1c2nc(Nc3cc(F)c(O)c(F)c3)ncc2N(C)C(=O)C1C` (stereo not drawn), 0.717 ± 0.14; with `COc1cc2nccc(Oc3ccc(NC(=O)C4(C(=O)Nc5ccc(F)cc5)CC4)cc3)c2cc1OC` [Cabozantinib malate (XL184)], 0.8 ± 0.017.

In the case of `CC(=O)Nc1nc(C)c(-c2ccc(Cl)c(S(=O)(=O)NCCO)c2)s1`, the relative cell viability was found to be 0.603 ± 0.057. In the case of `CN(C)S(=O)(=O)c1ccc2c(c1)/C(=C/c1cc3c([nH]1)CCCC3)C(=O)N2`, the relative cell viability turned out to be 0.727 ± 0.081.

Turning to `COc1cc2ncnc(Nc3ccc(F)c(Cl)c3)c2cc1NC(=O)/C=C/CN1CCCCC1`, the relative cell viability was determined as 0.61 ± 0.046. With `C#Cc1cccc(Nc2ncnc3cc(OCCOC)c(OCCO)cc23)c1` the figure was 0.597 ± 0.081. As for `CC[C@@H]1C(=O)N(C)c2cnc(Nc3ccc(C(=O)NC4CCN(C)CC4)cc3OC)nc2N1C1CCCC1`, the relative cell viability worked out at 0.553 ± 0.031. In the case of `CS(=O)(=O)c1cccc(CNc2nc(Nc3ccc4c(c3)CCC(=O)N4)ncc2C(F)(F)F)c1` it was 0.91 ± 0.085. `O=C(Nc1cc(C(F)(F)F)cc(C(F)(F)F)c1)c1cc(Cl)ccc1O`: the relative cell viability turned out to be 0.537 ± 0.06. Turning to `CS(=O)(=O)N1CCN(Cc2cc3nc(-c4cccc5[nH]ncc45)nc(N4CCOCC4)c3s2)CC1` [Pictilisib (GDC-0941)], the relative cell viability was determined as 0.547 ± 0.11.

As for `C=CC(=O)Nc1cc(Nc2nccc(-c3cn(C)c4ccccc34)n2)c(OC)cc1N(C)CCN(C)C` [Osimertinib (AZD9291)], the relative cell viability worked out at 0.403 ± 0.068.

`COc1cccc2cc(-c3nc([C@H]4CC[C@H](C(=O)O)CC4)n4ncnc(N)c34)[nH]c12`: the relative cell viability amounted to 0.7 ± 0.07. Consider `N#Cc1c(Oc2ccc(F)c(NC(=O)Cc3cccc(C(F)(F)F)c3)c2)ccc2nc(NC(=O)C3CC3)sc12`, for which the relative cell viability was 0.797 ± 0.032.

In the case of `CC(C)(C)c1ccc(S(=O)(=O)/C=C/C#N)cc1`, the relative cell viability was found to be 0.707 ± 0.015. As to `Clc1ccc(C2(c3ccc(-c4cn[nH]c4)cc3)CCNCC2)cc1`, the relative cell viability was 0.373 ± 0.068. For the molecule `Oc1ccc(Nc2nc(-c3ccc(Cl)cc3)cs2)cc1`, the relative cell viability turned out to be 0.66 ± 0.095. With `CCCNC(=O)Nc1ccc(Oc2ncnc3cc(OC)c(OC)cc23)cc1Cl` the figure was 0.757 ± 0.42; with `COc1ccc(F)c(F)c1C(=O)c1cnc(NC2CCN(S(C)(=O)=O)CC2)nc1N`, 0.577 ± 0.15; with `CC(C)NC[C@@H](C(=O)N1CCN(c2ncnc3c2[C@H](C)C[C@H]3O)CC1)c1ccc(Cl)cc1` [Ipatasertib (GDC-0068)], 0.697 ± 0.12. In the case of `O=c1cc(-c2ccccc2)oc2c(O)c(O)ccc12` [7,8-Dihydroxyflavone] it was 0.713 ± 0.011; in that of `CNC(=O)c1ccccc1Nc1nc(Nc2ccc(N3CCOCC3)cc2OC)ncc1Cl`, 0.247 ± 0.07.

Regarding `COc1nccc(-c2c(-c3ccc(F)cc3)ncn2C2CCC(O)CC2)n1` (stereo not drawn), the relative cell viability was determined as 0.667 ± 0.16.

`NC(=O)Nc1sc(-c2ccc(F)cc2)cc1C(N)=O`: the relative cell viability was 0.87 ± 0.046.

Consider `C=CC(=O)Nc1ccc2ncnc(Nc3cccc(Br)c3)c2c1`, for which the relative cell viability was found to be 0.593 ± 0.055. With `CC[C@@](C)(Nc1ccnc(-c2c[nH]c3ncccc23)n1)C(=O)NCC(F)(F)F` [Decernotinib (VX-509)] the figure was 0.823 ± 0.042. In the case of `CCCCOc1c(C(=O)c2c(F)cc(C)cc2F)c[nH]c2nncc1-2` it was 0.903 ± 0.24; in that of `CC(C)n1nc(-c2cc3cc(O)ccc3[nH]2)c2c(N)ncnc21` [Torkinib (PP242)], 0.833 ± 0.12. With `CCN(C)S(=O)(=O)Nc1ccc(F)c(C(=O)c2c[nH]c3ncc(-c4cnc(C5CC5)nc4)cc23)c1F` the figure was 0.71 ± 0.017; with `NC(=O)c1ccc(N(C(N)=O)c2c(F)cccc2F)nc1-c1ccc(F)cc1F`, 0.733 ± 0.042; with `C[C@@H](Oc1cc(-c2cnn(C3CCNCC3)c2)cnc1N)c1c(Cl)ccc(F)c1Cl`, 0.7 ± 0.026.

For the molecule `CCN(CC)CCCCNc1ncc2cc(-c3cc(OC)cc(OC)c3)c(NC(=O)NC(C)(C)C)nc2n1`, the relative cell viability is 0.633 ± 0.14.

Turning to `O=C(c1cccc(Cl)c1F)N1CCN(Cc2cccc(Nc3nccs3)n2)CC1`, the relative cell viability was found to be 0.573 ± 0.049. In the case of `CCCCCCCCCCCCCCCCCCOP(=O)([O-])OC1CC[N+](C)(C)CC1` [Perifosine (KRX-0401)] it was 0.463 ± 0.18. In the case of `CNC(=O)c1cccc(-c2ccc3c(N4CCOC[C@@H]4C)nc(N4CCOC[C@@H]4C)nc3n2)c1` [Vistusertib (AZD2014)] it was 0.52 ± 0.18; in that of `CCOc1cc(C(=O)N2CCC(N3CCN(C)CC3)CC2)ccc1Nc1ncc2c(n1)N(C1CCCC1)c1ccccc1C(=O)N2C`, 0.457 ± 0.031.

With `O=C(/C=C/c1ccc(O)c(O)c1)c1ccc(O)cc1O` [Butein], the relative cell viability was 0.74 ± 0.075.
